Laboratory results: paper PMC8384837, “Expanding the binding specificity for RNA recognition by a PUF domain”

molecular target: PUM1 PUF domain R1-RRT (Homo sapiens, UniProt Q14671 828-1176, S863R;Q867T); assay: yeast three-hybrid, YBZ-1, SC-Leu-His + 0.5 mM 3-AT, 4 days; details: tags: N-Gal4 AD-HA kept; label: inside an RPR1-promoter hybrid RNA with tandem MS2 sites; ssRNA
How it was run: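 The interaction score is the log change in how often each variant appears, from input to selection. Frequencies came from PCR-amplified, Illumina-sequenced repeat regions of Pumilio-1 PUF domain libraries grown in strain YBZ-1 (LexA–MS2 coat fusion, HIS3 reporter) alongside matching RNA elements. Input plates were SC-Leu and selection plates were SC-Leu-His + 0.5 mM 3-AT, each for four days, and the log2 calculation used a pseudocount of 1 where a variant was absent.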

Chain of PUM1 PUF domain R1-RRT (Q14671 828-1176 S863R/Q867T): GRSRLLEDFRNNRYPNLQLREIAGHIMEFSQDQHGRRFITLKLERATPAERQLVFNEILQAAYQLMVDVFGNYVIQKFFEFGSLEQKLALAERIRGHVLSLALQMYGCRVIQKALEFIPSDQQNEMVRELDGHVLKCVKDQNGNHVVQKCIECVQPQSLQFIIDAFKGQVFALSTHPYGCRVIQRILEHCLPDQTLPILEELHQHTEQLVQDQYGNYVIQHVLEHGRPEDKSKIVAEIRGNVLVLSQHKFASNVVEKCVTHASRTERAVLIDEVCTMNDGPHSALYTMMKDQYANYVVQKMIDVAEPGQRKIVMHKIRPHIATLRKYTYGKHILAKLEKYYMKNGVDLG

Sequence | binding signal
GGCUAGAACUAGUGGAUCCCCCGGCGCCCGGCGGCUCGAGCCCGGGUAAGUGUAAAUCGUCUGCAUGCCGCCGGGCGCCAUGCCUGCAGGUCGACUCUAGAAAACAUG | 4.11 log2 enrichment (interaction score)
GGCUAGAACUAGUGGAUCCCCCGGCGCCCGGCGGCUCGAGCCCGGGUAAGUGUAAAUGGUCUGCAUGCCGCCGGGCGCCAUGCCUGCAGGUCGACUCUAGAAAACAUG | 1.65 log2 enrichment (interaction score)
GGCUAGAACUAGUGGAUCCCCCGGCGCCCGGCGGCUCGAGCCCGGGUAAGUGUAAAUUGUCUGCAUGCCGCCGGGCGCCAUGCCUGCAGGUCGACUCUAGAAAACAUG | 4.21 log2 enrichment (interaction score)
